Screen size: about 39,000 compounds; about 3,300 (8.5%) were called active. The full list was thinned out, with actives kept by preference.
system: HepG2; experiment: cytotoxicity call (relative viability < 0.9); conditions: 10 µM

Compound	cytotoxicity call
COc1ccc(S(=O)(=O)N(C)C[C@@H]2OCCCC[C@H](C)Oc3ccc(NC(=O)c4ccccc4)cc3C(=O)N([C@@H](C)CO)C[C@H]2C)cc1	active
CC(C)(C)Oc1ccc(O)cc1	inactive
Cc1cc(=O)n2ncnc2[nH]1	inactive
C=CC(C1=CC(=O)C(OC)=CC1=O)c1ccccc1 (stereo not drawn)	active
C[C@H]1CN([C@@H](C)CO)S(=O)(=O)c2ccc(C#CCC3CCCC3)cc2O[C@@H]1CN(C)C(=O)CN(C)C	inactive
C[C@@H]1CCCCO[C@H](CN(C)S(C)(=O)=O)[C@H](C)CN([C@@H](C)CO)C(=O)c2cc(N(C)C)ccc2O1	inactive
COc1cc2c(cc1OC)-c1onc(-c3ccc(OCCO[Si](C(C)C)(C(C)C)C(C)C)cc3)c1CCCN(C[C@@H](C)O)CC2	inactive
C[C@@H]1CCCCO[C@H](CN(C)S(=O)(=O)c2ccc(Cl)cc2)[C@@H](C)CN([C@@H](C)CO)C(=O)c2cc(NC(=O)NC3CCCCC3)ccc2O1	inactive
COc1cc2c(cc1OC)CN(C(=O)[C@H]1[C@@H]3C(=O)O[C@@H](c4ccccc4)[C@@H](c4ccccc4)N3[C@@H](c3ccccc3OCCO)[C@]13C(=O)Nc1ccc(C#CC4(O)CCCCCC4)cc13)CC2	inactive
O=C(C[C@@H]1C[C@@H]2c3cc(NC(=O)c4ccc5c(c4)OCO5)ccc3O[C@@H]2[C@@H](CO)O1)NCCc1ccccc1	inactive
CC(=O)N[C@H]1[C@@H](OCc2ccccc2)O[C@H](C(=O)O)[C@@H](OC(C)=O)[C@@H]1OC(C)=O	inactive
C[C@@H]1CN([C@@H](C)CO)C(=O)c2cc(C#CCN(C)C)cnc2O[C@@H]1CN(C)C(=O)Nc1cc(F)ccc1F	inactive
COc1cccc(NC(=O)N(C)C[C@@H]2Oc3cc(C#CC4(O)CCCC4)ccc3S(=O)(=O)N([C@@H](C)CO)C[C@@H]2C)c1	inactive
C[C@H]1CN([C@@H](C)CO)C(=O)Cc2cc(NC(=O)NC3CCCCC3)ccc2O[C@@H]1CN(C)Cc1ccc(Oc2ccccc2)cc1	inactive
C[C@@H]1CN([C@@H](C)CO)C(=O)c2cccc(NC(=O)CCCCCC(=O)Nc3ccccc3N)c2O[C@H]1CN(C)CC1CCCCC1	inactive
O=C(Cc1ccncc1)Nc1ccc2c(c1)[C@H]1C[C@H](CC(=O)N3CCc4ccccc4C3)O[C@H](CO)[C@H]1O2	inactive
C[C@H](CO)N1C[C@H](C)[C@H](CN(C)CC2CC2)Oc2c(NS(=O)(=O)c3cccs3)cccc2C1=O	inactive
C[C@@H]1CN([C@@H](C)CO)C(=O)c2cccc(NS(=O)(=O)c3cccs3)c2O[C@@H]1CN(C)Cc1ccc(-c2ccccc2)cc1	active
C[C@@H]1CCCCO[C@@H](CN(C)Cc2ccc(C(F)(F)F)cc2)[C@H](C)CN([C@@H](C)CO)C(=O)c2cc(NS(=O)(=O)c3ccccc3)ccc2O1	active
C[C@@H]1CCCCO[C@@H](CN(C)Cc2ccc(C(=O)O)cc2)[C@H](C)CN([C@H](C)CO)C(=O)c2cc(NC(=O)Nc3ccc4c(c3)OCO4)ccc2O1	inactive
CSc1cccc(NC(=O)/C=C/c2ccc(C(C)C)cc2)c1	inactive
CSc1ccc2cc(CN(C[C@H]3CCCO3)C(=O)c3ccco3)c(N(C)Cc3csc(C)n3)nc2c1	inactive
C[C@@H]1CN([C@H](C)CO)S(=O)(=O)c2ccc(C3=CCCC3)cc2O[C@H]1CN(C)C(=O)C1CCOCC1	inactive
O=c1oc2ccccc2c(O)c1Cc1c(O)c2ccccc2oc1=O	inactive
C[C@@H]1CCCCO[C@H](CN(C)C(=O)Nc2ccccc2)[C@H](C)CN([C@H](C)CO)C(=O)c2cc(NC(=O)CCC(F)(F)F)ccc2O1	inactive

Compound	cytotoxicity call
CO[C@H]1CN(C)C(=O)c2cc(NC(=O)C3CC3)ccc2OC[C@@H](C)N(C(=O)CN2CCOCC2)C[C@@H]1C	inactive
CC12CCC3c4ccc(O)cc4CCC3C1CC(O)C2O (stereo not drawn)	inactive
CC(C)NC(=O)Nc1ccc2c(c1)CC(=O)N([C@@H](C)CO)C[C@H](C)[C@@H](CN(C)S(=O)(=O)c1ccc(Cl)cc1)O2	inactive
CC(/C=C/C(=O)NO)=C\c1ccccc1OCc1cn(-c2ccc(C[C@H]3C(=O)O[C@@H](Cc4ccccc4)[C@H]4[C@@H]5C=CCCC=C5CN43)cc2)nn1	inactive
O=C(C[C@@H]1CC[C@@H]2[C@H](COC[C@@H](O)CN2Cc2cc(F)ccc2F)O1)N[C@@H]1CCN(Cc2ccccc2)C1	inactive
C[C@@H]1CCCCO[C@@H](CN(C)Cc2ccc3c(c2)OCO3)[C@H](C)CN([C@@H](C)CO)C(=O)c2cc(NC(=O)c3ccccc3)ccc2O1	active
Nc1c[nH]ccc1=O	inactive
CS(=O)(=O)N1C[C@@H](O)COC[C@@H]2O[C@H](CC(=O)NCc3ccccc3)CC[C@H]21	inactive
Cc1ccc(S(=O)(=O)Nc2ccc3c(c2)C(=O)N([C@H](C)CO)C[C@H](C)[C@H](CN(C)C(=O)CCC(F)(F)F)OCCCC[C@@H](C)O3)cc1	inactive
C[C@H](CO)N1C[C@H](C)[C@H](CN(C)Cc2ccccc2)OCCCC[C@H](C)Oc2ccc(NC(=O)Nc3ccccc3)cc2C1=O	inactive
C[C@H]1CCCCO[C@@H](CN(C)Cc2ccncc2)[C@@H](C)CN([C@@H](C)CO)C(=O)c2cc(NS(C)(=O)=O)ccc2O1	inactive
COc1ccc(NC(=O)Nc2ccc3c(c2)C(=O)N([C@H](C)CO)C[C@H](C)[C@@H](CN(C)Cc2ccc4c(c2)OCO4)OCCCC[C@H](C)O3)cc1	inactive
O=C(C[C@@H]1CC[C@H]2[C@@H](COC[C@@H](O)CN2S(=O)(=O)c2ccccc2Cl)O1)NCc1ccccc1Cl	inactive
COc1ccc(S(=O)(=O)N(C)C[C@H]2OCCCC[C@@H](C)Oc3ccc(NC(=O)Nc4ccc5c(c4)OCO5)cc3C(=O)N([C@H](C)CO)C[C@@H]2C)cc1	inactive
COCC(=O)Nc1ccc2c(c1)CC(=O)N2	inactive
C[C@@H]1CCCCO[C@@H](CN(C)S(=O)(=O)c2ccccc2)[C@@H](C)CN([C@H](C)CO)C(=O)c2cc(NC(=O)NC3CCCCC3)ccc2O1	inactive
Cc1ccc(S(=O)(=O)N(C)C[C@@H]2Oc3ccc(NC(=O)Nc4ccc(C(F)(F)F)cc4)cc3CC(=O)N([C@H](C)CO)C[C@@H]2C)cc1	active
CCN[C@H]1CCS(=O)(=O)C1	inactive
COCC(=O)Nc1ccc2c(c1)OC[C@@H](C)N(Cc1ccccc1F)C[C@H](C)[C@H](OC)CN(C)C2=O	inactive
C[C@H]1CN([C@@H](C)CO)C(=O)c2cccc(NC(=O)c3nc4ccccc4s3)c2O[C@H]1CN(C)C(=O)Nc1ccc(F)cc1	inactive
C[C@@H]1CN([C@H](C)CO)C(=O)c2cccc(NC(=O)NC3CCCCC3)c2O[C@@H]1CN(C)C(=O)Nc1ccc(C(F)(F)F)cc1	inactive
Cc1ccc(S(=O)(=O)Nc2ccc3c(c2)C(=O)N([C@@H](C)CO)C[C@@H](C)[C@@H](CN(C)CC2CCCCC2)OCCCC[C@@H](C)O3)cc1	active
COc1ccc(NC(=O)Nc2ccc3c(c2)C(=O)N([C@@H](C)CO)C[C@@H](C)[C@H](CN(C)C(=O)NC(C)C)OCCCC[C@@H](C)O3)cc1	inactive
C[C@H](CO)N1C[C@H](C)[C@H](CN(C)S(=O)(=O)c2ccc(Cl)cc2)OCCCC[C@H](C)Oc2ccc(NC(=O)Nc3ccc(C(F)(F)F)cc3)cc2C1=O	active
CO[C@@H]1[C@H](O[P@@](=O)(OC[C@H]2O[C@@H](n3cnc4c(N)ncnc43)C[C@@H]2O)SCOC(=O)OC(C)C)[C@@H](CO)O[C@H]1n1ccc(=O)[nH]c1=O	inactive

Compound	cytotoxicity call
C[C@@H]1CN([C@@H](C)CO)C(=O)c2cccc(NC(=O)CCCCCC(=O)Nc3ccccc3N)c2O[C@@H]1CN(C)Cc1ccc(Oc2ccccc2)cc1	active
CC(=O)O[C@H]1CCS(=O)(=O)C1	inactive
C[C@@H]1CN([C@@H](C)CO)C(=O)c2cc(NS(=O)(=O)c3ccc(F)cc3)ccc2O[C@@H](C)CCCCO[C@@H]1CN(C)Cc1ccc(C(F)(F)F)cc1	inactive
CC(C)Cc1ccc(CN2CC[C@@H](N)C2)cc1	inactive
C[C@@H]1CN([C@H](C)CO)S(=O)(=O)c2ccc(C#Cc3ccc(F)cc3)cc2O[C@@H]1CN(C)CC1CC1	inactive
C[C@@H]1CCCCO[C@@H](CN(C)Cc2ccc(Cl)c(Cl)c2)[C@@H](C)CN([C@@H](C)CO)C(=O)c2cc(NS(C)(=O)=O)ccc2O1	inactive
C[C@H]1CCCCO[C@@H](CN(C)CC2CCCCC2)[C@@H](C)CN([C@@H](C)CO)C(=O)c2cc(NC(=O)Nc3cccc4ccccc34)ccc2O1	active
CCOc1ccc(Nc2c3ccccc3nc3ccccc23)cc1	active
Cc1ccc(S(=O)(=O)Nc2ccc3c(c2)C(=O)N([C@@H](C)CO)C[C@H](C)[C@@H](CN(C)Cc2ccc(Cl)c(Cl)c2)OCCCC[C@@H](C)O3)cc1	active
Cn1cc(CN2CCC3(CC2)CNC(=O)CO3)cn1	inactive
COc1cccc(S(=O)(=O)N2C[C@H](O)COC[C@@H]3O[C@H](CC(=O)N4CCN(c5ccccc5)CC4)CC[C@H]32)c1	inactive
C[C@@H]1CN([C@H](C)CO)C(=O)Cc2cc(NS(C)(=O)=O)ccc2O[C@@H]1CN(C)Cc1ccc2c(c1)OCO2	inactive
C[C@@H]1CN([C@H](C)CO)C(=O)c2c(c3ccccc3n2C)-c2ccccc2CO[C@@H]1CN(C)CC1CCCCC1	inactive
C[C@H](CO)N1C[C@H](C)[C@@H](CN(C)C(=O)Nc2cccc(F)c2)OCc2ccccc2-c2ccccc2C1=O	inactive
C[C@H](CO)N1C[C@H](C)[C@@H](CN(C)C(=O)Nc2ccc(C(F)(F)F)cc2)Oc2ccc(NC(=O)Nc3cccc4ccccc34)cc2CC1=O	inactive
COc1cc(C(=O)N2CCN(CCN3C(=O)c4cccc5cccc(c45)C3=O)CC2)cc(OC)c1OC	inactive
C[C@H]1CN([C@@H](C)CO)C(=O)Cc2cc(NC(=O)Nc3ccc(C(F)(F)F)cc3)ccc2O[C@H]1CN(C)C(=O)Nc1ccc(C(F)(F)F)cc1	active
C[C@H](CO)N1C[C@H](C)[C@@H](CN(C)Cc2ccc(Cl)c(Cl)c2)OCCCC[C@H](C)Oc2ccc(NC(=O)Cc3ccccc3)cc2C1=O	active
Cn1cnc(CCNC(=O)C[C@@H]2CC[C@H]3[C@@H](COC[C@H](O)CN3C(=O)Nc3ccc(Cl)cc3)O2)c1	inactive
C[C@H]1CCCCO[C@H](CN(C)CC2CCCCC2)[C@@H](C)CN([C@@H](C)CO)C(=O)c2cc(NC(=O)Nc3ccc(F)cc3)ccc2O1	active
C[C@@H](NS(=O)(=O)C1CN(C(=O)OCc2ccccc2)C1)C(N)=O	inactive
COCCOC(=O)N1C(=O)[C@@]2(c3cc(C#CC4=CCCCC4)ccc31)[C@H](C(=O)N1CCCCCCC1)[C@H]1C(=O)O[C@H](c3ccccc3)[C@H](c3ccccc3)N1[C@@H]2c1ccc(OCCO)cc1	inactive
CCOc1ccc(NC(=O)CC(C)O)cc1 (stereo not drawn)	inactive

— the antibiotic and cytotoxicity screens of Wong et al. (2023)
